Autofluor counter = counter-screen for toxin protease inhibitors: compound fluorescence. 360,000 tested, 3.1% active. fluorescence intensity (concentration not given with the values). compound autofluorescence counterscreen, microsphere flow cytometry; active compounds read high; in the data active = fluorescence intensity above about 16000; inconclusive = no clear call, values can overlap the other calls
BoNT F protease = BoNT/F light chain protease inhibitors, primary screen, biochemical, flow cytometry, MLPCN library; Multiplex microsphere protease cleavage assay; inhibition, % at 10 µM; 360,000 tested, 0.22% active; in the data active = inhibition above about 35%, passing the limit was not always enough; inconclusive = no clear call, values can overlap the other calls; note: plate controls were buffer without enzyme for full effect and enzyme alone for no effect
DUSP3 inh = VHR1 phosphatase inhibitors, primary screen, biochemical, absorbance, uHTS. recombinant VHR phosphatase, pNPP absorbance. AID 1654, 2009. 290,000 tested, 0.52% active. inhibition, % at 13.3 µM; in the data active = inhibition above about 50%
BoNT A protease = BoNT/A light chain protease inhibitors, primary screen, biochemical, flow cytometry, MLPCN library | AID 588499, 2011 | Botulinum neurotoxin type A light chain protease (Clostridium botulinum A str. ATCC 3502) | 360,000 tested, 0.17% active | inhibition, % at 10 µM | multiplex microsphere protease substrate cleavage; note: plate controls were buffer without enzyme for full effect and enzyme alone for no effect
Anthrax LF prot = Bacillus anthracis LF protease inhibitors, primary screen, biochemical, multiplex microsphere, MLPCN library; 360,000 tested, 0.12% active; inhibition, % at 10 µM; AID 588501, 2011; multiplex microsphere protease cleavage assay; Lethal factor (Bacillus anthracis), P15917; note: plate controls were buffer without enzyme for full effect and enzyme alone for no effect
Target sequence (P15917 whole entry, looked up): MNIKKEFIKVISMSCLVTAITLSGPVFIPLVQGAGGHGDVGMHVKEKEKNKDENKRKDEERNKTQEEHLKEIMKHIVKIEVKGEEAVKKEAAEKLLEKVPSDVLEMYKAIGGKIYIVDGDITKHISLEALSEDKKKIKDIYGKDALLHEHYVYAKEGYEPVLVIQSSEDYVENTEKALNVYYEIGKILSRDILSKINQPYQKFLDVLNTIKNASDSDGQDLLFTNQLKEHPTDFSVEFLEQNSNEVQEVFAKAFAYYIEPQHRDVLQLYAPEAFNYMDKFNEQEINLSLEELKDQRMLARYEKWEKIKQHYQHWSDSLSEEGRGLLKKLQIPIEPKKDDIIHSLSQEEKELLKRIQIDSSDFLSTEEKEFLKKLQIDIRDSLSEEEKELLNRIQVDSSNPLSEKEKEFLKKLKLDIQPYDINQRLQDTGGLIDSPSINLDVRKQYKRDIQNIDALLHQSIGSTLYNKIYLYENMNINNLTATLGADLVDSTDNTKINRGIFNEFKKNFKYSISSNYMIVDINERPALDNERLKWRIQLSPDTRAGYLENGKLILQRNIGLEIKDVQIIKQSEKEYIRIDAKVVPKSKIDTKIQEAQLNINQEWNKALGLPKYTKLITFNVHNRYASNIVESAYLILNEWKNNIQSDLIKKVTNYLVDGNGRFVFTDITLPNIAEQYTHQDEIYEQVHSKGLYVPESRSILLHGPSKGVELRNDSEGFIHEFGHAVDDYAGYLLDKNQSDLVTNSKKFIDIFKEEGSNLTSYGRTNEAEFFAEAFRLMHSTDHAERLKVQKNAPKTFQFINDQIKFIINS
3CLpro inhibitor = SARS-CoV 3CLpro protease inhibitors, primary screen, biochemical, quenched FRET | recombinant SARS-CoV 3CLpro, quenched FRET peptide cleavage | inhibition, % at 6 µM | 290,000 tested, 0.14% active; in the data active = inhibition above about 12%
* marks the source's active call; other numbers are inactive results. Shown are actives, neighbours in structure and some others; about 3.9% of the full set was active somewhere. Cut-off read from the data, not from the text of the source, unless noted: active = inhibition above about 30%; inconclusive = no clear call, values can overlap the other calls; inactive = below that.

Results for Cc1ncc([N+](=O)[O-])n1S(=O)(=O)c1ccc2c(c1)OCCO2 ?
Autofluor counter: 3077; BoNT F protease: -12; BoNT A protease: 0; Anthrax LF prot: -6

What do the screens show for `O=C(O)CC(NC(=O)CC(c1ccccc1)c1ccccc1)c1cccc([N+](=O)[O-])c1` (stereo not given)?
Autofluor counter: 3813; BoNT F protease: -21; DUSP3 inh: 9; BoNT A protease: -2; Anthrax LF prot: -2; 3CLpro inhibitor: 0

What do the screens show for `Cc1cccc(OC(=O)N2CCOCC2)c1`?
Autofluor counter: 24289*; BoNT F protease: 0; DUSP3 inh: 0; BoNT A protease: -1; Anthrax LF prot: -3; 3CLpro inhibitor: 0

What do the screens show for `CCc1ccccc1NC(=O)CC1S/C(=N\c2nccs2)N(CC)C1=O` (stereo not given)?
Autofluor counter: 17187*; BoNT F protease: 0; DUSP3 inh: 29; BoNT A protease: -2; Anthrax LF prot: -1; 3CLpro inhibitor: 3

What do the screens show for `CCOC(=O)c1ccc2c(c1)nc(COc1ccc(OC)cc1)n2CC`?
Autofluor counter: 16133*; BoNT F protease: 1; DUSP3 inh: -10; BoNT A protease: 2; Anthrax LF prot: -1; 3CLpro inhibitor: 4

What do the screens show for `CCN(CC)C(=O)Cn1cc(C(=O)C(=O)N2CCN(c3ccc(OC)cc3)CC2)c2ccccc21`?
Autofluor counter: 5812; BoNT F protease: 2; DUSP3 inh: -7; BoNT A protease: 0; Anthrax LF prot: 0; 3CLpro inhibitor: -4

Results for O=C(c1ccc(-c2ccccc2)cc1)c1ccccc1C(=O)N1CCOCC1 ?
Autofluor counter: 22303*; BoNT F protease: 4; DUSP3 inh: -4; BoNT A protease: 2; Anthrax LF prot: -2; 3CLpro inhibitor: 1

How did O=C(COC(=O)C1CC1)c1c[nH]c2ccccc12 do in these assays?
Autofluor counter: 19998*; BoNT F protease: 5; DUSP3 inh: -2; BoNT A protease: 4; Anthrax LF prot: -16; 3CLpro inhibitor: -5

Results for CCOc1ccc(S(=O)(=O)N2CCCC(C(=O)NCC3CCCO3)C2)cc1 (stereo not given) ?
Autofluor counter: 5827; BoNT F protease: 2; DUSP3 inh: 20; BoNT A protease: 3; Anthrax LF prot: 2; 3CLpro inhibitor: 0

How did COC(=O)N1CC(c2ccccc2)CC1=O (stereo not given) do in these assays?
Autofluor counter: 19692*; BoNT F protease: 3; DUSP3 inh: 21; BoNT A protease: 1; Anthrax LF prot: 0; 3CLpro inhibitor: -7

How did COc1ccc(-c2csc(NC(=O)c3c(C)noc3C)n2)cc1OC do in these assays?
Autofluor counter: 3663; BoNT F protease: 1; BoNT A protease: 0; Anthrax LF prot: 0

How did CCOC(=O)CN1C(=O)C(CC)Oc2ccccc21 (stereo not given) do in these assays?
Autofluor counter: 24132*; BoNT F protease: -4; DUSP3 inh: 3; BoNT A protease: -2; Anthrax LF prot: -1; 3CLpro inhibitor: -3

Results for O=C(O)c1ncc(-c2ccccc2)cn1 ?
Autofluor counter: 17752*; BoNT F protease: -9; DUSP3 inh: 36; BoNT A protease: -4; Anthrax LF prot: -5; 3CLpro inhibitor: 3

What do the screens show for `COc1ccc(-c2nnnn2C)cc1S(=O)(=O)NCCc1ccccc1`?
Autofluor counter: 19418*; BoNT F protease: 3; DUSP3 inh: 0; BoNT A protease: inconclusive; Anthrax LF prot: 2; 3CLpro inhibitor: -2

How did Cc1cc(=O)[nH]c(N2CCc3ccccc3C2)n1 do in these assays?
Autofluor counter: 25748*; BoNT F protease: -5; DUSP3 inh: 0; BoNT A protease: -5; Anthrax LF prot: 1; 3CLpro inhibitor: 6

What do the screens show for `CCN1CCCCC(=N/O)/C(=N/O)CCCC1`?
Autofluor counter: 3542; BoNT F protease: 38*; DUSP3 inh: 15; BoNT A protease: -1; Anthrax LF prot: 5; 3CLpro inhibitor: 5

What do the screens show for `COC(=O)c1ccc(NC(=O)CSc2nncn2-c2ccccn2)cc1`?
Autofluor counter: 4394; BoNT F protease: 4; DUSP3 inh: 14; BoNT A protease: 0; Anthrax LF prot: -4; 3CLpro inhibitor: 2

Results for O=C(CSc1ncccc1-c1nc2ccccc2[nH]1)NCc1ccco1 ?
Autofluor counter: 10742; BoNT F protease: -10; DUSP3 inh: -3; BoNT A protease: 3; Anthrax LF prot: 2; 3CLpro inhibitor: 0

How did CC(=O)Oc1c(Cl)c(N2CCOCC2)c(OC(C)=O)c2ccccc12 do in these assays?
Autofluor counter: 17480*; BoNT F protease: -4; DUSP3 inh: 27; BoNT A protease: -2; Anthrax LF prot: -3; 3CLpro inhibitor: 1

What do the screens show for `Fc1ccc(CN2CCCCCCC2)cc1F`?
Autofluor counter: 16629*; BoNT F protease: -3; DUSP3 inh: 0; BoNT A protease: -2; Anthrax LF prot: -4; 3CLpro inhibitor: -1

How did O=S1(=O)CC(NCc2ccccc2)C(Nc2ccccc2)C1 (stereo not given) do in these assays?
Autofluor counter: 9396; BoNT F protease: -19; DUSP3 inh: -2; BoNT A protease: inconclusive; Anthrax LF prot: -7; 3CLpro inhibitor: -3

Results for CC(C)C(c1nnnn1C1CCCC1)N(C)C1CCCCC1 (stereo not given) ?
Autofluor counter: 20923*; BoNT F protease: -4; DUSP3 inh: 22; BoNT A protease: inconclusive; Anthrax LF prot: 0; 3CLpro inhibitor: -7

How did Cc1cccc(NC(=S)NNC(=O)CCn2nc(C)c([N+](=O)[O-])c2C)c1 do in these assays?
Autofluor counter: 15439; BoNT F protease: 2; DUSP3 inh: 9; BoNT A protease: 2; Anthrax LF prot: -1; 3CLpro inhibitor: 0

How did Cc1ccc(NC(=S)NNC(=O)Cn2nc(C(F)F)cc2C(F)F)cc1 do in these assays?
Autofluor counter: 2523; BoNT F protease: 0; DUSP3 inh: -5; BoNT A protease: -1; Anthrax LF prot: -1; 3CLpro inhibitor: 0

What do the screens show for `CCN(CC)C(=O)c1cncc(C(=O)N(CC)CC)c1-c1ccccc1`?
Autofluor counter: 20311*; BoNT F protease: 1; DUSP3 inh: 24; BoNT A protease: 0; Anthrax LF prot: -2; 3CLpro inhibitor: 4

What do the screens show for `c1ccc2[nH]c(NCCCN3CCOCC3)nc2c1`?
Autofluor counter: 24547*; BoNT F protease: -6; DUSP3 inh: 29; BoNT A protease: inconclusive; Anthrax LF prot: -5; 3CLpro inhibitor: -3
